The record followed here is PubChem BioAssay.

Each structure is given as a SMILES string. The source made the active and inactive calls. How the calls were made is not given here.

Pantothenate synthetase (Mycobacterium tuberculosis (strain ATCC 25618 / H37Rv)), sequence (P9WIL5 whole entry, looked up): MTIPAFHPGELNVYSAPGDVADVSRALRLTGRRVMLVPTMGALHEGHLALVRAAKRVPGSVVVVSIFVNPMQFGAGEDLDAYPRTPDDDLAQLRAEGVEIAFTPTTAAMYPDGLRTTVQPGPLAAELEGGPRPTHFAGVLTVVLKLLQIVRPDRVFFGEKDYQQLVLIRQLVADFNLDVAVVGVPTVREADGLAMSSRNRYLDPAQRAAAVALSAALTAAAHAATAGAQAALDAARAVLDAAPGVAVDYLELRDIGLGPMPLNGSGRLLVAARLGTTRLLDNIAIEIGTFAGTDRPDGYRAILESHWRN

The assay addresses Pantothenate synthetase (Mycobacterium tuberculosis (strain ATCC 25618 / H37Rv)) (UniProt P9WIL5). The assay can be described thus: Recombinant Mtb pantothenate synthetase (PanC) inhibitors, coupled enzyme, confirmatory (AID 375).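 Further: 0% = full reaction with vehicle and 100% = no enzyme background.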 The settings on record: coupled enzyme assay; at 10 µM, hits give high values.
A word on the inhibition: it is the share of the control response that was lost under treatment. As to `COC(=O)CCN1CCC(C(N)=O)CC1`, the inhibition was 1% (inactive).
With `COCCCNC(=O)CCn1c(=O)c2ccccc2n(CC(=O)Nc2ccc(C)cc2C)c1=O` the figure was 0% (inactive).
Then `O=[n+]1c2c(n([O-])c3c1CCCC3)CCCC2`, with 0% (inactive).
With `Clc1ccc2c(c1)[C@H]1OCC[C@H]1[C@@H](c1ccco1)N2` the figure was 3% (inactive); with `CN(C)c1ccc(C=NCC2(O)CCOC(C)(C)C2)cc1` (stereo not drawn), 3% (inactive); with `CSCCC(NS(=O)(=O)c1ccc2c(c1)oc(=O)n2C)C(=O)NC1CCCCC1` (stereo not drawn), 0% (inactive).
With `COc1ccccc1OCCCCNCCO`, the inhibition is 0% (inactive).
As to `COc1cccc(CC(NC(C)=O)C(=O)NC2CCN(c3c4c(nc5ncnn35)CCC4)CC2)c1` (stereo not drawn), the inhibition is 5% (inactive).
Then `CCOC(=O)c1[nH]c2ccc(F)cc2c1NC(=O)C(C)N1CCc2cc(OC)c(OC)cc2C1` (stereo not drawn), with 3% (inactive); and `COc1ccc(OC)c(CNC(=O)CCN2C(=O)COc3ccccc32)c1`, with 5% (inactive); and `O=C(NC1CCCC1)C1CCCN(S(=O)(=O)c2cccc3cccnc23)C1` (stereo not drawn), with 2% (inactive).
With `CN(C)CCN(Cc1ccccc1)c1ccccn1` the figure was 5% (inactive); with `Cn1c(=O)n(CCC(=O)O)c2ccccc21`, 7% (inactive).
Then `Nc1nc2n(n1)C(c1cccc(Br)c1)CC(c1ccccc1)N2` (stereo not drawn), with 0% (inactive); and `COc1ccccc1C(=O)Nc1nc2ccc(S(C)(=O)=O)cc2s1`, with 0% (inactive); and `COc1ccc(S(=O)(=O)NCCSCc2ccco2)cc1Cl`, with 0% (inactive).
As to `Cc1cc(=O)[nH]c(S/C=C/c2ccccc2)n1`, the inhibition is 0% (inactive).
With `Cc1cc(NC(=O)CCC(=O)N(CC(=O)NC2CCCC2)Cc2ccc(F)cc2)no1` the figure was 0% (inactive).
Then `CCOc1cc(S(=O)(=O)NCc2ccccn2)c(C)cc1C`, with 0% (inactive); and `O=C(O)c1c(Cl)c(Cl)c(Cl)c(Cl)c1C(=O)N1CCOCC1`, with 0% (inactive).
With `COc1cc(NS(=O)(=O)c2ccc(N)cc2)ncn1` the figure was 0% (inactive).
`Nc1nonc1-n1nnc(C(=O)c2ccccc2)c1-c1ccccc1`: the inhibition is 0% (inactive).
With `CCc1ccc2oc(-c3cc(N)ccc3Cl)nc2c1` the figure was 2% (inactive).
